Data on 39 sequences can be found in the OligoGym collection.
Further: reference of the scale not given here.

In one test the target is ARHGAP5. Put plainly: pooled miR-30 sensor sort-seq; sequence = guide strand. Particulars: shRNA.
Regarding TGAAGTATACTACTGAACCCTG, the sensor-assay potency score (higher = more potent) is -0.25.
Turning to TTATGTTGCTGACTAACCCTGT, the sensor-assay potency score (higher = more potent) is 0.477.
TTCTACAACAAATTTCATGTTT returned a sensor-assay potency score (higher = more potent) of -0.238.
On the same count and under the same terms, as for TACAAGACCATCATAGATCTTT, the figure is 0.493; as for TTCTACACTATACTAAATGTGT, -0.488; as for TTTAGCCACAAGCATGTCCTTG, -0.792.
With TAGATTGATATTATGATCTTGA, the sensor-assay potency score (higher = more potent) is 1.05.
Same read-out and setting: the same measure for TTTATGTTGCTGACTAACCCTG: -0.695; for TAGTAGACAGAAACTCTCGATT: -0.0895; for TAGTAGTAGACAGAAACTCTCG: 0.344.
On the same count and under the same terms, the same measure for TTTAGTTATCTACACCGACTGC: -0.686.
TTTCTTTCAAACAACATCCCAA: the sensor-assay potency score (higher = more potent) worked out at 0.179.
As for TTTTTGTCCAAATCCAGCCTGT, the sensor-assay potency score (higher = more potent) was -0.169.
Same read-out and setting: the same measure for TCAAATAACAAAATCAGCCAGA: -0.237; for TTTCTTAACAATTTCTTTCAAG: -0.634; for TTGCTTTTTGTCCAAATCCAGC: -1.64.
Still for that read-out and setting: the same measure for ATGATCTTGATCAAACTGCTTT: -0.663; for TTCTATAGTATGACTTGGCTTT: 0.162; for TAAACCTCTCCAGTCATGCTTA: -0.431.
On the same count and under the same terms, the same measure for TTTGAATATTGTCTTGGTCAGT: -0.551; for TAAGGTTGCATGCAGCAGCAGC: -0.593.
Turning to TTGCACAACATTATCAACTCAC, the sensor-assay potency score (higher = more potent) was found to be 0.731.
Take TTTTATTTCATTATGGACCATA: the sensor-assay potency score (higher = more potent) was -0.301.
The same measure, in the same setting: the same measure for TAATTGTGGTTGTATCAGCTGA: -0.356.

The target in a further test is ARHGEF15. The description is as above. Conditions: shRNA.
For TTGCGCTCAGCAGTGGAGCGGT, the sensor-assay potency score (higher = more potent) was -0.34.
On the same count and under the same terms, the same measure for TTGCACAGCCGGAAGCTCCTGC: -0.0952.
Consider TTGCTGGAGGAGTATTCTGAGG, for which the sensor-assay potency score (higher = more potent) was -1.94.
The same measure, in the same setting: as for TAACTCAGTCAGCTCTCCCTGG, the figure is -0.77; as for TAGGATGTGAGGACAACGGCAG, 0.25.
Turning to TTGCTAGAAACCGCTCGCTGAC, the sensor-assay potency score (higher = more potent) was -1.26.
TTTCGGGGTAGTTCTTGTGGAG gave a sensor-assay potency score (higher = more potent) of -0.734.
The same measure, in the same setting: as for TTGTGGAGAGGAGCCATTGTGG, the figure is -1.62.
The same measure, in the same setting: the same measure for TGATCTTGCTGACAGCACCCAG: -1.42; for TATTCTGAGGAGCTTCATCAGG: -0.865; for TTGGAGTAGTCGGTGGGTGGGG: -0.515.
In turn, ACATAATCCACATACACCGAGA registered a sensor-assay potency score (higher = more potent) of -1.37.

For another test, the target named is ARIH1. The description is as above. Particulars: shRNA.
TTGGACTTTAACAACATGGTGG: the sensor-assay potency score (higher = more potent) amounted to 0.0155.
On the same count and under the same terms, the same measure for TTAGGGTAGTTCAAGTAGCAGA: -0.412.
Same read-out and setting: as for TTAACCACTTACATTTAACAGG, the figure is -0.703.
